# From PubChem BioAssay (EPA / NIEHS)
# Calls of active or inactive are those of the source. How the source made its calls: active means hit-call score of the fitted dose curve at least 0.9, where 1 is the maximum; inactive means score below 0.9.
# Experiments:
# Conditions in all cases: mRNA level, 48 h; actives raise or lower the signal
# [1] = read-out: Lipase C (LIPC), LIPC (gene 3990); test: LTEA_HepaRG_LIPC: Life Technologies and Expression Analysis (LTEA) Assay for Lipase C (LIPC) using HepaRG (AID 2283514)
# Outline: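 HepaRG cells, 48 h after plating, treated in duplicate for 48 h in serum-free induction medium over 8 half-log concentrations from 100 uM, 0.5% DMSO. LIPC mRNA by TaqMan qRT-PCR normalized to ACTB/GAPDH/POLR2A; bidirectional fit versus DMSO.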
# [2] = read-out: Lipoprotein lipase (LPL), LPL (gene 4023); test: LTEA_HepaRG_LPL: Life Technologies and Expression Analysis (LTEA) Assay for Lipoprotein lipase (LPL) using HepaRG (AID 2283515)
# Outline: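 Differentiated HepaRG cells, plated 48 h, then exposed 48 h in serum-free induction medium to 8 concentrations (top 100 uM, half-log steps) in 0.5% DMSO, duplicate. LPL mRNA measured by qRT-PCR, normalized to ACTB, GAPDH and POLR2A.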
# [3] = read-out: MicroRNA 122 (MIR122), gene 406906; test: LTEA_HepaRG_MIR122: Life Technologies and Expression Analysis (LTEA) Assay for MicroRNA 122 (MIR122) using HepaRG (AID 2283516); further: the transcript read is the microRNA miR-122
# Outline: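 HepaRG plated 48 h, switched to serum-free induction medium, then treated in duplicate for 48 h (100 uM top, half-log steps, 0.5% DMSO vehicle). RNA isolated, qRT-PCR performed, concentration-response fitted both directions relative to DMSO.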
# [4] = read-out: matrix metalloproteinase-10 (MMP10), MMP10 (gene 4319); test: LTEA_HepaRG_MMP10: Life Technologies and Expression Analysis (LTEA) Assay for matrix metalloproteinase-10 (MMP10) using HepaRG (AID 2283517)
# Outline: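 Differentiated HepaRG cells in serum-free induction medium exposed 48 h in duplicate to 8-point half-log series up to 100 uM in 0.5% DMSO. mRNA quantified by qRT-PCR, normalised to ACTB, GAPDH, POLR2A; bidirectional fit versus DMSO.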
# MYC, MYC (gene 4609) = test: LTEA_HepaRG_MYC: Life Technologies and Expression Analysis (LTEA) Assay for MYC using HepaRG (AID 2283518)
# Outline: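 Differentiated HepaRG cells exposed 48 h in serum-free induction medium to 8 concentrations (top 100 uM, half-log steps; 0.5% DMSO), duplicate. MYC mRNA measured by Fluidigm qRT-PCR, normalized to ACTB, GAPDH, POLR2A; bidirectional fit versus DMSO.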
# [5] = read-out: matrix metalloproteinase-3 (MMP3), MMP3 (gene 4314); test: LTEA_HepaRG_MMP3: Life Technologies and Expression Analysis (LTEA) Assay for matrix metalloproteinase-3 (MMP3) using HepaRG (AID 2283519)
# Outline: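 HepaRG cells (~100,000/well) in serum-free induction medium were dosed in duplicate for 48 h with an 8-point half-log series from 100 uM, 0.5% DMSO. MMP3 mRNA was quantified by Fluidigm TaqMan qRT-PCR, normalized to three housekeeping genes.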
# [6] = read-out: Paternally Expressed 10 (PEG10), PEG10 (gene 23089); test: LTEA_HepaRG_PEG10: Life Technologies and Expression Analysis (LTEA) Assay for Paternally Expressed 10 (PEG10) using HepaRG (AID 2283520)
# Outline: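 HepaRG, 48 h post-plating → serum-free induction medium → 48 h chemical exposure (duplicate, 8-pt, max 100 uM, half-log, 0.5% DMSO) → lysis in RLT → TaqMan qRT-PCR for PEG10, ACTB/GAPDH/POLR2A normalisation.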
# [7] = read-out: Protein phosphatase 2A (PPP2R4), PTPA (gene 5524); test: LTEA_HepaRG_PPP2R4: Life Technologies and Expression Analysis (LTEA) Assay for Protein phosphatase 2A (PPP2R4) using HepaRG (AID 2283522)
# Outline: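 Readout is PPP2R4 transcript level by microfluidic qRT-PCR after 48 h chemical treatment of human HepaRG liver cells. Concentrations spanned 100 uM downward in half-log steps; gain or loss of signal was fitted relative to DMSO.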
# [8] = read-out: Phosphatase and tensin (PTEN), PTEN (gene 5728); test: LTEA_HepaRG_PTEN: Life Technologies and Expression Analysis (LTEA) Assay for Phosphatase and tensin (PTEN) using HepaRG (AID 2283523)
# Outline: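 HepaRG cells, 48 h after plating, exposed in duplicate for 48 h in serum-free induction medium to 8 half-log concentrations up to 100 uM (0.5% DMSO). PTEN mRNA by qRT-PCR, normalized to ACTB, GAPDH, POLR2A; bidirectional fit versus DMSO.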
# [9] = read-out: solute carrier (SLC22A1), SLC22A1 (gene 6580); test: LTEA_HepaRG_SLC22A1: Life Technologies and Expression Analysis (LTEA) Assay for solute carrier (SLC22A1) using HepaRG (AID 2283524)
# Outline: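 Differentiated human HepaRG cells in serum-free induction medium, exposed 48 h in duplicate to 8-point half-log series from 100 µM top in 0.5% DMSO. SLC22A1 mRNA by TaqMan qRT-PCR normalized to ACTB, GAPDH, POLR2A; bidirectional fit versus DMSO.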
# [10] = read-out: Pyruvate Dehydrogenase Kinase 4 (PDK4), PDK4 (gene 5166); test: LTEA_HepaRG_PDK4: Life Technologies and Expression Analysis (LTEA) Assay for Pyruvate Dehydrogenase Kinase 4 (PDK4) using HepaRG (AID 2283525)
# Outline: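 HepaRG cells plated 48 h, then switched to serum-free induction medium and exposed in duplicate for 48 h to 8 half-log concentrations from 100 uM in 0.5% DMSO. PDK4 mRNA measured by qRT-PCR, normalized to ACTB, GAPDH and POLR2A; bidirectional fit versus DMSO.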
# [11] = read-out: NAD(P)H dehydrogenase [quinone] 1 (NQO1), NQO1 (gene 1728); test: LTEA_HepaRG_NQO1: Life Technologies and Expression Analysis (LTEA) Assay for NAD(P)H dehydrogenase [quinone] 1 (NQO1) using HepaRG (AID 2283526)
# Outline: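 HepaRG, 48 h post-plating → serum-free induction medium → test chemical 48 h (duplicate, 100 uM top, half-log x8, 0.5% DMSO) → RNA isolation → qRT-PCR, ACTB/GAPDH/POLR2A normalization; bidirectional curve fit vs DMSO baseline.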
# [12] = read-out: Nuclear factor erythroid 2-related factor 2 (Homo sapiens) (UniProt Q16236); test: LTEA_HepaRG_NFE2L2: Life Technologies and Expression Analysis (LTEA) Assay for Nuclear factor erythroid 2-related factor 2 (NFE2L2) Transcription Factor using HepaRG (AID 2283527)
# Outline: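 Differentiated human HepaRG cells, serum-free induction medium, exposed 48 h in duplicate to eight half-log concentrations up to 100 uM in 0.5% DMSO. NFE2L2 mRNA by Fluidigm TaqMan qRT-PCR, normalised to ACTB, GAPDH, POLR2A; bidirectional change versus DMSO.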
# [13] = read-out: succinate dehydrogenase complex iron sulfur subunit B (SDHB), SDHB (gene 6390); test: LTEA_HepaRG_SDHB: Life Technologies and Expression Analysis (LTEA) Assay for succinate dehydrogenase complex iron sulfur subunit B (SDHB) using HepaRG (AID 2283528)
# Outline: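 SDHB transcript level read by TaqMan qRT-PCR, housekeeping-normalised (ACTB, GAPDH, POLR2A), after 48 h chemical treatment of plated HepaRG cells; eight concentrations top 100 uM, half-log steps, 0.5% DMSO, duplicates; fitted both directions against DMSO.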
# [14] = read-out: Signal transducer and activator of transcription 3 (Homo sapiens) (UniProt P40763); test: LTEA_HepaRG_STAT3: Life Technologies and Expression Analysis (LTEA) Assay for Signal transducer and activator of transcription (STAT3) using HepaRG (AID 2283529)
# Outline: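 Differentiated HepaRG cells, serum-free induction medium, dosed 48 h in duplicate, 8 half-log concentrations from 100 uM in 0.5% DMSO. STAT3 mRNA by qRT-PCR, normalised to ACTB, GAPDH, POLR2A; bidirectional fit versus DMSO.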
# [15] = read-out: solute carrier (SLCO1B1), SLCO1B1 (gene 10599); test: LTEA_HepaRG_SLCO1B1: Life Technologies and Expression Analysis (LTEA) Assay for solute carrier (SLCO1B1) using HepaRG (AID 2283530)
# Outline: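 Differentiated human HepaRG cells were exposed for 48 h in serum-free induction medium to eight half-log concentrations, top 100 uM, in 0.5% DMSO. SLCO1B1 mRNA was measured by qRT-PCR, normalized to ACTB, GAPDH and POLR2A, and fitted bidirectionally against DMSO.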
# [16] = read-out: sulfotransferase 2A1 (SULT2A1), SULT2A1 (gene 6822); test: LTEA_HepaRG_SULT2A1: Life Technologies and Expression Analysis (LTEA) Assay for sulfotransferase 2A1 (SULT2A1) using HepaRG (AID 2283531)
# Outline: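 HepaRG human liver cells, 48 h exposure in serum-free induction medium to 8 half-log concentrations topping at 100 µM (0.5% DMSO), duplicate wells. SULT2A1 mRNA measured by TaqMan qRT-PCR, normalized to ACTB/GAPDH/POLR2A; bidirectional fit against DMSO.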
# [17] = read-out: Transforming Growth Factor (TGFA), TGFA (gene 7039); test: LTEA_HepaRG_TGFA: Life Technologies and Expression Analysis (LTEA) Assay for Transforming Growth Factor (TGFA) using HepaRG (AID 2283532)
# Outline: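 Differentiated HepaRG cells exposed 48 hours in serum-free induction medium, 0.5% DMSO vehicle, 8-point half-log series from 100 uM, in duplicate. TGFA mRNA by TaqMan qRT-PCR, normalised to ACTB, GAPDH, POLR2A; bidirectional fit versus DMSO.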
# [18] = read-out: Transforming Growth Factor (TGFB1), TGFB1 (gene 7040); test: LTEA_HepaRG_TGFB1: Life Technologies and Expression Analysis (LTEA) Assay for Transforming Growth Factor (TGFB1) Transporter using HepaRG (AID 2283533)
# Outline: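 Differentiated HepaRG cells exposed 48 hr in serum-free induction medium to eight half-log concentrations up to 100 uM (0.5% DMSO), duplicate; TGFB1 mRNA by TaqMan qRT-PCR normalised to ACTB, GAPDH, POLR2A; bidirectional fit against DMSO.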
# [19] = read-out: Nuclear factor NF-kappa-B p105 subunit (Homo sapiens) (UniProt P19838); test: LTEA_HepaRG_NFKB1: Life Technologies and Expression Analysis (LTEA) Assay for Nuclear Factor Kappa B Subunit 1 (NFKB1) using HepaRG (AID 2283521)
# Outline: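 NFKB1 transcript was measured by TaqMan qRT-PCR on Fluidigm arrays, normalised to three housekeeping genes and fitted in both directions against 0.5% DMSO. HepaRG cells were dosed in duplicate for 48 h in serum-free induction medium, eight half-log steps from 100 uM.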
# Sequence of Signal transducer and activator of transcription 3 (Homo sapiens) (P40763 whole entry, looked up): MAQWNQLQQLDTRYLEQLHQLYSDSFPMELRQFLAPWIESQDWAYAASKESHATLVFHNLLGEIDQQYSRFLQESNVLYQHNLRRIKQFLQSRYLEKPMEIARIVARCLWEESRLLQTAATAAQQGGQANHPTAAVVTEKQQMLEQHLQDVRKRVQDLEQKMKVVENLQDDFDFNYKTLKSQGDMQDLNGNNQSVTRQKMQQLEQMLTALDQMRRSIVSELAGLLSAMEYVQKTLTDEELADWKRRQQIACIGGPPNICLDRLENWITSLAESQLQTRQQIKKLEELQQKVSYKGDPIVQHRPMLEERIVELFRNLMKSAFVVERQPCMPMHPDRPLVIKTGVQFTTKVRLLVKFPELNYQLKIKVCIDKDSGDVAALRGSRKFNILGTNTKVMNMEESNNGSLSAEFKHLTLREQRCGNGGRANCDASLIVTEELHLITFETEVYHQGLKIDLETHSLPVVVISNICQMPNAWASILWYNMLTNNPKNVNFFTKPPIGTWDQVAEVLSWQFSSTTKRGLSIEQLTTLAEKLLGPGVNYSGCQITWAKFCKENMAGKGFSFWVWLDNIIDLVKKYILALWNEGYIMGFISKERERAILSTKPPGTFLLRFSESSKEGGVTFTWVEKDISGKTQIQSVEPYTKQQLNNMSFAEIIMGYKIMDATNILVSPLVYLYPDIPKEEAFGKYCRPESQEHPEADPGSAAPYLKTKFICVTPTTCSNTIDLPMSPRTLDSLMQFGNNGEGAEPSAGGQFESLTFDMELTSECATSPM
# Sequence of Nuclear factor erythroid 2-related factor 2 (Homo sapiens) (Q16236 whole entry, looked up): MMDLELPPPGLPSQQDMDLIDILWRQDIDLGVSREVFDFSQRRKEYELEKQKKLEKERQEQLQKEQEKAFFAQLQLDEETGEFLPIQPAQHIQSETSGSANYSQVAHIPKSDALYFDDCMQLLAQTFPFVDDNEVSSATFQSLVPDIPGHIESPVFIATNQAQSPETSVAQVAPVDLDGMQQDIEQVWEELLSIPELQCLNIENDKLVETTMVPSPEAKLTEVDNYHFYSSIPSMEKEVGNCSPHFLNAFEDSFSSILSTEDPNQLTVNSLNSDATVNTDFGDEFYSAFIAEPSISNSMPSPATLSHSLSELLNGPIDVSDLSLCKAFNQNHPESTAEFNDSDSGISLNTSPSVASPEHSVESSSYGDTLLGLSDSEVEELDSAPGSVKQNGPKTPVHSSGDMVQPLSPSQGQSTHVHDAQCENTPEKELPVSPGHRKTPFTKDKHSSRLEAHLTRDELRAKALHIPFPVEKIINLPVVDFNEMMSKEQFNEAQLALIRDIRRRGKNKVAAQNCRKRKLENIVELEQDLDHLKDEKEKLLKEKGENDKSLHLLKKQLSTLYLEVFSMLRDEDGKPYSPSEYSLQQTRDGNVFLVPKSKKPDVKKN
# Sequence of Nuclear factor NF-kappa-B p105 subunit (Homo sapiens) (P19838 whole entry, looked up): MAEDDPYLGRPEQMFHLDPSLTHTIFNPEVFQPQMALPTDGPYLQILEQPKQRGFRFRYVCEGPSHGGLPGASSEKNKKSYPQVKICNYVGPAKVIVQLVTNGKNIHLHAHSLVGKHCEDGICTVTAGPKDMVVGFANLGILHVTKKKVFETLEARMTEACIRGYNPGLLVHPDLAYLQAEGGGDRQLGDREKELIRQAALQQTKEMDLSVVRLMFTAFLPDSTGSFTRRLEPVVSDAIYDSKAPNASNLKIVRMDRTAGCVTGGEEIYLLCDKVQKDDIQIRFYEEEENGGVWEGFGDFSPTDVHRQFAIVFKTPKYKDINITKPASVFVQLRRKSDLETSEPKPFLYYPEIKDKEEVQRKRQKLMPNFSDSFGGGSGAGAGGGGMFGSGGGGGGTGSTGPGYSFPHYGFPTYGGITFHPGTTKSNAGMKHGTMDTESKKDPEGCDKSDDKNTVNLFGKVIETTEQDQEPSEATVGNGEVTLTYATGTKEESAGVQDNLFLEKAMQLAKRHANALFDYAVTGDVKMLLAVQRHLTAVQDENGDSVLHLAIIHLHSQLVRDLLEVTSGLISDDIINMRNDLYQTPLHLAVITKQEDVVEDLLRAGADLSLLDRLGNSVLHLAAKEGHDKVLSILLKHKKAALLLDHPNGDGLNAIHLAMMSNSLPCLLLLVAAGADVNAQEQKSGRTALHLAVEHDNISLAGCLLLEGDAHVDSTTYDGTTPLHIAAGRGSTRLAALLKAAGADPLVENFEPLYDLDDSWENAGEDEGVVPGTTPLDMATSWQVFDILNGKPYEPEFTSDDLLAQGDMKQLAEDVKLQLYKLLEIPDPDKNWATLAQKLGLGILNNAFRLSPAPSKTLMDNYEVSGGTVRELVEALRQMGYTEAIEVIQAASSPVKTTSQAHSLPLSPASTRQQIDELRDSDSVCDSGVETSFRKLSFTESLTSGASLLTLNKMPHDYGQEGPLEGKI
smiles,measurement,setting,value
CCCCOC(=O)CC(CC(=O)OCCCC)(OC(C)=O)C(=O)OCCCC,outcome,[1],inactive
same,outcome,[2],inactive
same,outcome,[3],inactive
same,outcome,[4],inactive
same,outcome,"MYC, MYC (gene 4609)",inactive
same,outcome,[5],inactive
same,outcome,[6],inactive
same,outcome,[7],inactive
same,outcome,[8],inactive
same,outcome,[9],inactive
same,outcome,[10],inactive
same,outcome,[11],inactive
same,outcome,[12],inactive
same,outcome,[13],inactive
same,outcome,[14],inactive
same,outcome,[15],inactive
same,outcome,[16],inactive
same,outcome,[17],inactive
same,outcome,[18],inactive
Oc1ccccc1,outcome,[1],inactive
same,outcome,[2],inactive
same,outcome,[3],inactive
same,outcome,[4],inactive
same,outcome,"MYC, MYC (gene 4609)",inactive
same,outcome,[5],inactive
same,outcome,[6],inactive
same,outcome,[7],inactive
same,outcome,[8],inactive
same,outcome,[9],inactive
same,outcome,[10],inactive
same,outcome,[11],inactive
same,outcome,[12],inactive
same,outcome,[13],inactive
same,outcome,[14],inactive
same,outcome,[15],inactive
same,outcome,[16],inactive
same,outcome,[17],inactive
same,outcome,[18],inactive
CCCCCCCCCCCO,outcome,[1],inactive
same,outcome,[2],inactive
same,outcome,[3],inactive
same,outcome,[4],inactive
same,outcome,"MYC, MYC (gene 4609)",inactive
same,outcome,[5],inactive
same,outcome,[6],inactive
same,outcome,[19],inactive
same,outcome,[8],inactive
same,outcome,[9],inactive
same,outcome,[10],inactive
same,outcome,[11],inactive
same,outcome,[12],inactive
same,outcome,[13],inactive
same,outcome,[14],inactive
same,outcome,[15],inactive
same,outcome,[16],inactive
same,outcome,[17],inactive
same,outcome,[18],inactive
c1ccc2ccccc2c1,outcome,[1],inactive
same,outcome,[2],inactive
same,outcome,[3],inactive
same,outcome,[4],inactive
same,outcome,[5],inactive
same,outcome,[6],inactive
same,outcome,[19],inactive
same,outcome,[7],inactive
same,outcome,[8],inactive
same,outcome,[9],inactive
same,outcome,[10],inactive
same,outcome,[11],inactive
same,outcome,[12],inactive
same,outcome,[13],inactive
same,outcome,[14],inactive
same,outcome,[15],inactive
same,outcome,[16],inactive
same,outcome,[17],inactive
Clc1cc(Cl)c2c(c1)N=C1CCCCCN1C2,outcome,[1],inactive
same,outcome,[2],inactive
same,outcome,[3],inactive
same,outcome,[4],inactive
same,outcome,"MYC, MYC (gene 4609)",inactive
same,outcome,[5],inactive
same,outcome,[6],inactive
same,outcome,[19],inactive
same,outcome,[8],inactive
same,outcome,[9],inactive
same,AC50,[10],12.6 µM (active)
same,outcome,[11],inactive
same,outcome,[12],inactive
same,outcome,[13],inactive
same,outcome,[14],inactive
same,outcome,[15],inactive
same,outcome,[16],inactive
same,outcome,[17],inactive
same,outcome,[18],inactive
CN(C)C(=O)C1(N2CCCCC2)CCN(CC[C@@]2(c3ccc(Cl)c(Cl)c3)CN(C(=O)c3ccccc3)CCO2)CC1,outcome,[1],inactive
same,AC50,[2],24.8 µM (active)
same,AC50,[3],10.9 µM (active)
same,AC50,[4],77.1 µM (active)
same,AC50,"MYC, MYC (gene 4609)",21.4 µM (active)
same,outcome,[5],inactive
same,outcome,[6],inactive
same,AC50,[19],80.3 µM (active)
same,outcome,[8],inactive
same,AC50,[9],27.6 µM (active)
same,outcome,[10],inactive
same,outcome,[11],inactive
same,AC50,[12],47.2 µM (active)
same,AC50,[13],22.5 µM (active)
same,AC50,[14],47.2 µM (active)
same,AC50,[15],23.1 µM (active)
same,AC50,[16],23.3 µM (active)
same,outcome,[17],inactive
